According to PubChem BioAssay (NCATS):
Values joined by “and” are separate entries in the source; they are usually repeats but may differ in a detail not shown here. Equal values may be shown once. Results filed as inconclusive are left out. A number with no mark means an inactive call. Active and inactive are the calls of the source. Unless noted, the call rests on the fitted dose curve; in most records, active means well fitted curve in the direction sought with a large enough effect; inconclusive means small, poorly fitted or top-dose-only effect, or another doubt; inactive means no such curve, though single readings can be large; an effect the other way counts as inactive or inconclusive.

How the values were obtained:
[1] = target: Cellular tumor antigen p53 (Homo sapiens) (UniProt P04637); assay: Primary qHTS for small molecule compounds that upregulate eGFP-tagged delta133p53alpha (in N-terminal) cells. (AID 2060322); conditions: NCI-H358 eGFP-delta133p53alpha fluorescence, 24 h; activation: stronger effect = higher value; further: nearly all actives have a fitted effect of over 75% in size; further: potency means the concentration at half of the fitted maximal effect;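 on activation: cells pre-induced with doxycycline then dosed without doxycycline; series mostly up to about 56 µM; 0% = DMSO vehicle and 100% = reference activator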
Sequence of Cellular tumor antigen p53 (Homo sapiens) (P04637 whole entry, looked up): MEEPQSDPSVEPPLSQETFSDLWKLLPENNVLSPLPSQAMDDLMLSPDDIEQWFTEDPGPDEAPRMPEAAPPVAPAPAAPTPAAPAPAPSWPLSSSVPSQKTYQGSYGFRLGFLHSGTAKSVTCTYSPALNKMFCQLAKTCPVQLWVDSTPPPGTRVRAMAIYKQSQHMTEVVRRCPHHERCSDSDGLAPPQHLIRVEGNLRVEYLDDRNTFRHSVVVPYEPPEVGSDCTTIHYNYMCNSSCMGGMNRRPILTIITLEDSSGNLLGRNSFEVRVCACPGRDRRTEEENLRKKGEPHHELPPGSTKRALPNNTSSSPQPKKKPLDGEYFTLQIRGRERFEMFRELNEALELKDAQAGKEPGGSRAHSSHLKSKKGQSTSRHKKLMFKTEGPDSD
Outline: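 NCI-H358 cells pre-induced 24 h with 10 ng/ml doxycycline for eGFP-delta133p53alpha, plated dox-free and exposed 24 h at 37C to titrated compounds. Fixed, Hoechst-stained; gated GFP peak intensity by laser scanning cytometry, normalized to DMSO (0%) and 57.5 uM 5-azacytidine (100%).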

[2] = target: Retinaldehyde dehydrogenase 3 (Homo sapiens) (UniProt P47895); assay: qHTS for Inhibitors of the Aldehyde Dehydrogenase Family (ALDH1A3) Primary screen (AID 2061315);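 further: plate controls were DMSO vehicle for no effect and reference inhibitor for full effect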
[3] = BET inhibitor-based combinations targeting novel dependencies in MECOM-rearranged (r) AML: MV-4-11 cell line (AID 2202233); further: potency means the concentration at half of the fitted maximal effect; nearly all actives have a fitted effect of over 45% in size
Outline: (§1)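 Luminescent ATP readout (CellTiter-Glo, 15 min at room temperature) after 48 hr drug exposure gave viability. Dose-response curves, normalized to DMSO and empty-well controls, were summarized as area under the curve and its mean-centred Z-score.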

[4] = BET inhibitor-based combinations targeting novel dependencies in MECOM-rearranged (r) AML: HNT-34 cell line (AID 2202234); further: potency means the concentration at half of the fitted maximal effect; nearly all actives have a fitted effect of over 35% in size
Outline: as §1

[5] = BET inhibitor-based combinations targeting novel dependencies in MECOM-rearranged (r) AML: SET-2 cell line (AID 2202231); conditions: SET-2 AML cells viability, CellTiter-Glo luminescence, 48 h; viability: stronger effect = lower value, series mostly up to about 46 µM;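 further: plate controls were DMSO treated cells for no effect and wells without cells for full effect; nearly all actives have a fitted effect of over 35% in size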
Outline: (§2)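 Luminescent ATP readout (CellTiter-Glo) after 48 hr drug exposure gives viability. Curves span 11 concentrations and are normalized to DMSO and empty wells. Activity is reported as area under the curve and its Z-transform within each cell line.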

[6] = BET inhibitor-based combinations targeting novel dependencies in MECOM-rearranged (r) AML: UCSD-AML1 cell line (AID 2202235);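 further: series mostly up to about 46 µM; plate controls were DMSO vehicle wells for no effect and blank wells for full effect; nearly all actives have a fitted effect of over 40% in size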
Outline: as §1

[7] = BET inhibitor-based combinations targeting novel dependencies in MECOM-rearranged (r) AML: AML-194 cell line (AID 2202237;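 further: plate controls were vehicle wells for no effect and wells without cells for full effect; nearly all actives have a fitted effect of over 40% in size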)
Outline: as §2

[8] = target: Cellular tumor antigen p53 (Homo sapiens) (UniProt P04637); assay: Primary qHTS for small molecule compounds that upregulate eGFP-tagged delta133p53alpha (in C-terminal) cells. (AID 2060324); further: potency means the concentration at half of the fitted maximal effect
Outline: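 Read-out: gated-cell GFP peak intensity (laser scanning cytometer), plate-normalized with DMSO as 0% activity, after 24 h compound exposure at 37C. Cells were C-terminal eGFP-tagged delta133p53alpha NCI-H358, doxycycline-induced (100 ng/ml, 24 h) before plating.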

[9] = target: Aldehyde dehydrogenase, mitochondrial (Homo sapiens) (UniProt P05091); assay: qHTS for Inhibitors of the Aldehyde Dehydrogenase Family (ALDH2) Validation screens (AID 2061302; active means well fitted inhibition curve with a large enough effect; title and protocol of this record describe different tests; further: potency means the concentration at half of the fitted maximal effect)
[10] = qHTS for Inhibitors of the Aldehyde Dehydrogenase Family (ALDH1A2, ALDH1A3, ALDH2, ALDH3A1) (AID 2061307); further: on the % scale 0 is the no-effect control and ±100 the full control effect; nearly all actives have a fitted effect of over 50% in size
[11] = target: Retinal dehydrogenase 2 (Homo sapiens) (UniProt O94788); assay: qHTS for Inhibitors of the Aldehyde Dehydrogenase Family (ALDH1A2) Confirmation screens (AID 2061314); further: potency means the concentration at half of the fitted maximal effect; nearly all actives have a fitted effect of over 65% in size
[12] = target: Retinaldehyde dehydrogenase 3 (Homo sapiens) (UniProt P47895); assay: qHTS for Inhibitors of the Aldehyde Dehydrogenase Family (ALDH1A3) Validation screen (AID 2061312); further: on the % scale 0 is the no-effect control and ±100 the full control effect; nearly all actives have a fitted effect of over 45% in size

Clc1ccccc1N1CCNCC1
activation [1]: 28.8%

COP(=O)(OC)C(O)C(Cl)(Cl)Cl (stereo not given)
activation [1]: -2.51%

COc1ccc2c(c1)[C@]13CCCCC1C(C2)N(C)CC3 (stereo not given in full)
activation [1]: 8.01%

C[C@H]1CCCC=CC2C[C@H](O)C[C@@H]2[C@H](O)C=CC(=O)O1 (stereo not given in full)
activation [1]: 23.5%

CCCCC(CC)COC(=O)c1ccccc1C(=O)OCC(CC)CCCC (stereo not given)
activation [1]: 0%

C[C@]12CC[C@H]3[C@@H](CCC4=CC(=O)CC[C@@H]43)[C@@H]1CC[C@@H]2O
activation [1]: -0.837%

CC1(C)C(C=C(Cl)Cl)C1C(=O)OC(C#N)c1cccc(Oc2ccccc2)c1 (stereo not given)
activation [1]: -23.2%

NP(N)(=O)NC(=O)c1ccc(F)cc1
activation [1]: -15.1%

COP(=S)(OC)Oc1ccc(S(N)(=O)=O)cc1
activation [1]: -28.8%

C=C1CC[C@@]2(O)[C@H]3Cc4ccc(O)c5c4[C@@]2(CCN3CC2CC2)[C@H]1O5
activation [1]: 6.21%

COC1CC(=C(c2cccs2)c2cccs2)C[N+](C)(C)C1 (stereo not given)
activation [1]: -5.86%

CC#C[C@]1(O)CC[C@H]2[C@@H]3C[C@H](C)C4=CC(=O)CC[C@]4(C)[C@H]3CC[C@@]21C
activation [1]: -4.18%

OCCCBr
activation [1]: -36.8%

CCC(=O)OC1CCC2C3CCC4=CC(=O)CC[C@@]4(C)C3CC[C@]12C (stereo not given in full)
activation [1]: 14.6%

C[N+](C)(C)CCOC(=O)C(O)(c1ccccc1)c1ccccc1
activation [1]: 16.4%

Cn1cnc(CCN)c1
activation [1]: -2.51%

Oc1ccc(Cl)cc1Cc1ccccc1
Potency [1]: 45.5 µM (active) and 24.6 µM (active)

O=C(CCCCl)c1ccc(F)cc1
activation [1]: -10.9%

CC(=O)Nc1cc([As](=O)(O)O)ccc1O
activation [1]: -10.9%

C[C@H]1C(=O)O[C@@H]2CCN3CC=C(COC(=O)[C@](C)(O)[C@]1(C)O)[C@H]23
activation [1]: -36.8%

O=c1n(Cl)c(=O)n(Cl)c(=O)n1Cl
activation [1]: 6.21%

Cc1ccc(Cl)c(O)c1
activation [1]: 5.08%

CC[N+]1(C)CCCC(OC(=O)C(O)(c2ccccc2)c2ccccc2)C1 (stereo not given)
activation [1]: 8.47%

COC(C)(C)CCCC(C)C/C=C/C(C)=C/C(=O)OC(C)C (stereo not given)
activation [1]: -11.9%

CCOP(=S)(OCC)O/N=C(\C#N)c1ccccc1
activation [1]: -18.6%

CN(C)CCc1c[nH]c2cccc(O)c12
activation [1]: 15.3%

S=C(SSC(=S)N1CCCCC1)N1CCCCC1
activation [1]: -16.7%

CCC1(CC)C(=O)C=CNC1=O
activation [1]: -17.5%

CCO/N=C(\CC)C1=C(O)CC(c2c(C)cc(C)cc2C)CC1=O (stereo not given)
activation [1]: 16.7%

CC[N+]1(CC)CCC(OC(=O)C(O)(c2ccccc2)c2ccccc2)C1 (stereo not given)
activation [1]: -15.3%

CCN(C(C)=O)c1cccc(-c2ccnc3c(C#N)cnn23)c1
activation [1]: -16.4%

CO/C=C(/C(=O)OC)c1ccccc1Oc1cc(Oc2ccccc2C#N)ncn1
activation [1]: -36.8%

O=C(O)c1ccnc2cc(C(OCCN3CCC(F)(F)CC3)c3ccccc3Cl)[nH]c12 (stereo not given)
activation [1]: -26.8%

CCCC1CCCCN1 (stereo not given)
activation [1]: -16.4%

CC=C(C)C(=O)O[C@H]1C(C)=C2[C@@H]3OC(=O)[C@@](C)(O)[C@@]3(O)[C@@H](OC(=O)CCC)C[C@](C)(OC(C)=O)[C@@H]2[C@@H]1OC(=O)CCCCCCC
activation [1]: -0.0676%

CCC(=O)CCCCC[C@@H]1NC(=O)[C@H]2CCCCN2C(=O)[C@H]([C@@H](C)CC)NC(=O)[C@H](Cc2cn(OC)c3ccccc23)NC1=O
activation [1]: -11.2%

C1CN2CCC1CC2
activation [1]: -19.2%

COC(=O)C(Cl)C(=O)OC
activation [1]: -13.4%

Cc1nc(-c2ccc(-c3ccc(C(=O)N4CCc5cc6c(cc54)C4(CCN(C)CC4)CO6)cc3)c(C)c2)no1
activation [1]: -21.1%

CCC(OC(C)=O)C(CC(C)NC)(c1ccccc1)c1ccccc1 (stereo not given)
Potency [1]: 28.5 µM (active)

CCCCCCC(=O)CCCCCC/C=C/C[C@@H](O)[C@H](O)[C@@](N)(CO)C(=O)O
activation [1]: 5.86%

C[C@]12CCC(=O)C=C1CC[C@@H]1[C@H]3CC[C@](C)(O)[C@@]3(C)CC[C@@H]12
Potency [1]: 50.9 µM (active)

c1cc2c(c(N3CCNCC3)c1)OCCO2
activation [1]: -12.6%

CC(Cc1ccccc1)NCc1ccccc1Cl (stereo not given)
activation [1]: 16.4%

CCCN(CCC)C(=O)Cc1c(-c2ccc(Cl)cc2)nc2ccc(Cl)cn12
activation [1]: 29.3%

Oc1ccc2[nH]cc(CCCCN3CC=C(c4ccccc4)CC3)c2c1
activation [1]: 22%

Oc1ccc(Cl)cc1
activation [1]: -7.34%

COc1cc(N)c(Cl)cc1C(=O)NC1CN2CCC1CC2 (stereo not given)
activation [1]: 10.7%

C=CCC1([C@H](C)CCC)C(=O)NC(=O)NC1=O
activation [1]: 7.34%

CCCN(CCC)CCc1c[nH]c2ccccc12
activation [1]: 22%

CC(C(=O)c1ccccc1)N(C)C (stereo not given)
activation [1]: 22.6%

CCN(CC)Cc1nccn1-c1ccc([N+](=O)[O-])cc1C(=O)c1ccccc1Cl
activation [1]: -4.18%

COc1cc(CC(C)N)cc2c1OCO2 (stereo not given)
activation [1]: 6.21%

c1cc2ccc3cccc4ccc(c1)c2c34
activation [1]: 0%

COc1ccc(Cc2nccc3cc(OC)c(OC)cc23)cc1OC
activation [1]: -17.6% and 20.4% and -35.4%

O=C1OC(CCN2CCCCC2)OC1(c1ccccc1)c1ccccc1 (stereo not given)
activation [1]: -20.9%

C[C@]12CCC(=O)C=C1CC[C@@H]1[C@@H]2CC[C@]2(C)C(=O)CC[C@@H]12
activation [1]: 7.34%

CC1N=C(N)OC1c1ccccc1 (stereo not given)
activation [1]: -17.5%

CCCCCCCCCC(=O)O[C@H]1CC[C@H]2[C@@H]3CCC4=CC(=O)CC[C@@H]4[C@H]3CC[C@]12C
activation [1]: 2.82%

C#CC(O)(C=CCl)CC (stereo not given)
activation [1]: 19.8%

O=[N+]([O-])c1cc([As](=O)(O)O)ccc1O
activation [1]: 9.21%

CC(=O)OC1(c2ccccc2)CCN(CCc2ccccc2)CC1
activation [1]: -10.7%

CN1CC[C@]23c4c5ccc(O)c4O[C@H]2[C@@H](O)CC[C@H]3[C@H]1C5
activation [1]: 14.1%

Nc1ccc([N+](=O)[O-])cc1
activation [1]: 28.8%

FC(F)(F)c1cccc(C2=CCN(CCc3ccc4ccccc4c3)CC2)c1
activation [1]: -5.08%

CC(Cc1ccc2c(c1)OCO2)NO (stereo not given)
activation [1]: -3.95%

[N-]=[N+]=CC(=O)OC[C@H](N)C(=O)O
activation [1]: 5.02%

CCCCCCCCCCCC[N+](C)(C)CCOc1ccccc1
Potency [1]: 21.9 µM (active)

CN1CCN(C(=O)O[C@H]2c3nccnc3C(=O)N2c2ccc(Cl)cn2)CC1
activation [1]: 11.9% and -19.6%

CCN(CCO)CCn1c(Cc2ccccc2)nc2c1c(=O)n(C)c(=O)n2C
activation [1]: 16.7%

O=C(O)c1ccc(=O)[nH]c1
activation [1]: 11.9%

CN(C)CCc1c[nH]c2cccc(OP(=O)(O)O)c12
activation [1]: -1.69%

O=C1CN2CCOC2(c2ccccc2Cl)c2cc(Cl)ccc2N1 (stereo not given)
activation [1]: 14.2%

CC1COC2(c3ccccc3Cl)c3cc(Cl)ccc3NC(=O)CN12 (stereo not given)
activation [1]: 28.5%

CC(C)=CC1C(C(=O)OCc2cccc(Oc3ccccc3)c2)C1(C)C (stereo not given)
activation [1]: 25.4%

CC(C)(C)C(O)C(Oc1ccc(Cl)cc1)n1cncn1 (stereo not given)
activation [1]: 10.7%

COc1ccc2c(c1)CN(C)CC2c1ccc(Cl)c(Cl)c1 (stereo not given)
activation [1]: 10.8%

CC(C)[N+](C)(CCC(C(N)=O)(c1ccccc1)c1ccccc1)C(C)C
activation [1]: 27.7%

CN1CCC(N(Cc2ccccc2)c2ccccc2)CC1
activation [1]: 10.7%

CN1CCN(c2ccc([N+](=O)[O-])c3no[n+]([O-])c23)CC1
Potency [2]: inactive | Potency [3]: 14.8 µM (active) | Potency [4]: 18.6 µM (active)

Cn1cc(C2=C(c3cn(C4CCN(Cc5ccccn5)CC4)c4ccccc34)C(=O)NC2=O)c2ccccc21
viability [5]: 103% | Potency [3]: 4.68 µM (active) | Potency [4]: 5.25 µM (active) | Potency [6]: inactive

CN(C)[C@@H]1C(=O)C(C(N)=O)=C(O)[C@@]2(O)C(=O)C3=C(O)c4c(O)cccc4[C@@](C)(O)[C@H]3C[C@@H]12
Potency [7]: inactive

C[N+]1(C)CCOC(O)(c2ccc(-c3ccc(C4(O)C[N+](C)(C)CCO4)cc3)cc2)C1 (stereo not given)
activation [1]: 14.5% | Potency [8]: inactive | Potency [9]: inactive | Potency [10]: inactive | Potency [11]: 12.7 µM (active)

C[N+](C)(C)CCOC(=O)CBr
activation [1]: -13.1% | Potency [8]: inactive | Potency [9]: inactive

C=CCN1C[C@@H](C)N([C@H](c2ccc(C(=O)N(CC)CC)cc2)c2cccc(OC)c2)C[C@@H]1C
activation [1]: -25.3% | Potency [8]: inactive | Potency [9]: inactive | Potency [12]: inactive

CC(C)(O)[C@@H]1C2OC(=O)[C@@H]1[C@]1(O)C[C@H]3O[C@]34C(=O)O[C@H]2[C@]14C (tested in a mixture with another compound)
activation [1]: 10.1% | Potency [8]: inactive | Potency [9]: inactive | Potency [12]: inactive

NC(CCCCCP(=O)(O)O)C(=O)O (stereo not given)
activation [1]: -10.2% | Potency [8]: inactive | Potency [9]: inactive | Potency [12]: inactive

c1ccc2cc(CC3=NCCN3)ccc2c1
activation [1]: -13.6% | Potency [8]: inactive | Potency [9]: inactive | Potency [12]: inactive

CP(=O)(O)C1=CCNCC1
activation [1]: -37.6% | Potency [8]: inactive | Potency [9]: inactive | Potency [12]: inactive

N#CCCN
activation [1]: 1.42% | Potency [8]: inactive | Potency [9]: inactive

CN1CCc2cccc(Cl)c2CC1
activation [1]: -13.1% | Potency [8]: inactive | Potency [9]: inactive | Potency [12]: inactive

c1ccc2c(c1)[I+]c1ccccc1-2
activation [1]: 35.2% | Potency [8]: 23.9 µM (active) | Potency [9]: 7.08 µM (active)
